Source: PubChem
MOR-DOR inv ag – inverse agonists of MOR-DOR heterodimerization, primary screen, cell-based, luminescence. Mu-type opioid receptor (Homo sapiens) + Delta-type opioid receptor (Homo sapiens), …. cell-based MOR-DOR heterodimer luminescence, inverse agonism. inhibition, % at 9.3 µM. 340,000 compounds, 0.21% hits. AID 504357, 2011; in the data active = inhibition above about 22%, passing the limit was not always enough;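 also: 0% = cells with DMSO and 100% = wells without cells with DMSO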
MOR-DOR ag – agonists of OPRM1-OPRD1 heterodimerization, primary screen, cell-based, luminescence | Mu-type opioid receptor (Homo sapiens) + Delta-type opioid receptor (Homo sapiens), … | 340,000 compounds, 0.3% hits | cells | activation, % at 9.3 µM; in the data active = activation above about 18%;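 also: 0% = vehicle-treated cells and 100% = reference agonist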
HTR5A ag – HTR5A agonists in luminescence cell assay, primary screen, counter-screen for OPRM1-OPRD1 heterodimer agonist project, full-deck HTS | 340,000 compounds, 0.61% hits | activation, % at 9.3 µM | AID 504692, 2011 | cell-based | 5-hydroxytryptamine receptor 5A (Homo sapiens), P47898; in the data active = activation mostly above about 9.5%, no sharp cut-off; inactive = mostly below about 7.6%;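 also: 0% = cells with vehicle only and 100% = reference agonist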
HTR5A inv ag – HTR5A inverse agonists in luminescence cell assay, primary screen, counter-screen for OPRM1-OPRD1 heterodimer inverse agonist project, full-deck HTS | 340,000 compounds, 0.083% hits | HTR5A cell line, inverse agonism | inhibition, % at 9.3 µM; in the data active = inhibition mostly above about 23%, no sharp cut-off; inactive = mostly below about 18%;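 also: 0% = cells with DMSO and 100% = no-cell wells with DMSO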
MOR-DOR inv conf – inverse agonists of MOR-DOR heterodimerization, confirmation, cell-based, luminescence; shares compounds with MOR-DOR inv ag; cells expressing OPRM1/OPRD1 heterodimer; inhibition, % at 9.3 µM; 580 compounds, 20% hits; AID 504900, 2011; in the data active = inhibition above about 32%;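 also: 0% = cells with DMSO and 100% = wells lacking cells with DMSO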
HTR5A inv ctr2 – HTR5A inverse agonists, counter-screen for OPRM1-OPRD1 inverse agonist project, cell-based, luminescence; HTR5A-expressing cells, inverse agonism; 580 tested, under 10 active; shares compounds with MOR-DOR inv ag; inhibition, % at 9.3 µM; AID 504914, 2011; call rule not given here;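 also: 0% = cells with DMSO and 100% = no-cell wells with DMSO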
* = called active by the depositor; . = no result shown. Rows were chosen to be rich in hits. Some 1.1% of all compounds tested hit in one or more screens of this group.

SMILES | MOR-DOR inv ag | MOR-DOR ag | HTR5A ag | HTR5A inv ag | MOR-DOR inv conf | HTR5A inv ctr2
O=C(Cc1ccccc1)NNC(=O)c1ccc(Br)o1 | 21.0 | -3.9 | 0.3 | 1.8 | . | .
O=[N+]([O-])c1ccc(N2CCN(CCO)CC2)cc1Sc1ccccn1 | 3.5 | -0.5 | -2.3 | 20.5 | . | .
Cc1cccc(NC2=C/C(=N/S(=O)(=O)c3cccs3)c3ccccc3C2=O)c1 | -56.5 | 10.9 | 1.5 | -5.6 | . | .
CN(C)c1nc(=NCc2cccs2)ss1 | 58.6* | -12.0 | -0.5 | 1.9 | 29.6 | 19.6
CC(=O)c1ccc(NC(=O)CS(=O)(=O)c2cn(CC(=O)N3CCOCC3)c3ccccc23)cc1 | 13.0 | -4.0 | -1.1 | 7.3 | . | .
C[n+]1c2n(c3ccccc31)N=C(c1cc(C(C)(C)C)c(O)c(C(C)(C)C)c1)CS2 | 31.8* | -6.2 | -0.9 | 19.1 | 50.6* | 16.5
CC(=O)c1cccc(N2C(=O)Nc3ccccc3N2O)c1 | 9.1 | -1.4 | 1.0 | 1.4 | . | .
COc1cc(NC(=O)COC(=O)c2ccccc2SCC(=O)N2CCCC2)cc(OC)c1 | -4.5 | 0.7 | -1.4 | 0.4 | . | .
CC(C)NC(=O)CN1C(=O)C(=O)c2ccccc21 | 46.8* | -9.4 | -3.2 | 8.4 | -57.6 | -163.4
CC(Sc1ccccc1F)C(=O)Nc1ccc2c(c1)OCCO2 (configuration not stated) | -0.3 | 0.1 | -4.0 | 9.8 | . | .
O=C(CC1(O)C(=O)Nc2ccccc21)c1cccc(Br)c1 (configuration not stated) | 33.0* | -6.3 | -3.5 | 12.8 | 15.4 | 10.9
Cc1ccc(S(=O)(=O)N2CCOC2CNC(=O)C(=O)NCCN(C)C)cc1 (configuration not stated) | 12.1 | -2.4 | 2.0 | -4.8 | . | .
Cc1ccc(C(=O)COC(=O)CN2C(=O)C3C4C=CC(C4)C3C2=O)cc1[N+](=O)[O-] (configuration not stated) | 37.5* | -4.7 | -3.9 | 11.5 | -69.7 | -14.7
Cc1ccccc1C(=O)N1[C@@H](C(C)C)COc2cc(Br)ccc2S1(=O)=O | -2.0 | 0.4 | -1.8 | 6.9 | . | .
COc1ccccc1N1CCN(C(=O)c2ccc3c(Cl)c4c(nc3c2)CCCC4)CC1 | -18.9 | 3.5 | 0.4 | -12.9 | . | .
COc1cc2nc(N(CCCN(C)C)C(=O)c3ccc(S(=O)(=O)N4CCc5ccccc5C4)cc3)sc2cc1OC | 15.4 | -3.0 | 9.2 | -22.4 | . | .
CCN(CC)C(=O)[C@H]1C[C@H](CC(=O)NCCCOC)C(=O)N2CCc3c([nH]c4cc(CCC(=O)N(C)C)ccc34)[C@]12C | 15.1 | -3.1 | -1.4 | 4.8 | . | .
CCCc1ccc(C(=O)NNc2ccc(F)cc2)cc1 | 43.5* | -8.5 | 2.5 | 9.9 | 29.3 | 6.3
CC(=O)Oc1ccc(OC(C)=O)c2c1CC(C)=C(C)C2 | 38.8* | -8.7 | -1.8 | 6.5 | 59.5* | 13.3
CCC1Nc2ncnc(N3CCN(c4ccccc4)CC3)c2N(Cc2ccc(C)cc2)C1=O (configuration not stated) | 50.0* | -10.9 | -16.4 | 36.1 | 35.6* | 56.0*
O=C(CNC(=O)c1ccco1)OCC(=O)c1ccc(Cl)cc1Cl | 44.0* | -8.1 | -4.3 | 12.4 | -19.7 | -21.0
CC(Sc1nc(N)cc(=O)[nH]1)C(=O)NC1CCCCC1 (configuration not stated) | 0.2 | -0.1 | -3.4 | 3.7 | . | .
CC1CCC(CN2C(Nc3ccccc3)=NC[C@@H]2Cc2ccccc2)CC1 (some centres not stated) | 2.5 | -0.4 | -5.5 | 6.4 | . | .
CC(NC(=O)COc1ccccc1)C(=O)OCC(=O)c1cc2ccccc2o1 (configuration not stated) | 71.0* | -13.2 | -7.4 | 23.5 | -15.9 | 2.1
CC(C)OC(=O)C(=O)NNc1ccccc1 | 24.0* | -3.4 | -3.0 | 8.2 | 4.1 | 3.1
CN1CCc2c(sc3c2c(=O)n(-c2ccc(Cl)cc2)c2nncn32)C1 | 0.7 | -0.1 | -2.3 | -1.8 | . | .
CN(C)CCC(=O)N1C/C(=C/c2ccccc2)C(=O)/C(=C\c2ccccc2)C1 | 42.9* | -8.3 | -6.3 | 24.6 | 21.0 | 16.0
CCOc1ccccc1C1c2[nH]c3ccccc3c2C[C@H]2C(=O)N(C3CCN(Cc4ccccc4)CC3)CC(=O)N12 (some centres not stated) | 4.8 | -1.0 | -0.2 | 0.9 | . | .
CCN(C(=O)CSc1nccc(=O)[nH]1)c1cccc2ccccc12 | 8.7 | -2.1 | 10.4 | -28.9 | . | .
